GRIN3A LBD mod: binders of NR3A ligand-binding domain, primary screen, biophysical, differential scanning fluorimetry, uHTS. NR3A LBD differential scanning fluorimetry, Tm shift; 0% = protein alone, 100% = glycine-bound protein. Tm shift relative to glycine control, % at 25 µM. actives 2.5% (n = 340,000);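 active = melting temperature shift of at least 10% of the positive control shift, at one fixed dose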
rCAG RNA binder: binders of r(CAG) RNA repeats, primary screen, biochemical, fluorescence | inhibition, % at 3 µM | AID 651821, 2012 | r(CAG) RNA repeat, TO-PRO-1 dye displacement fluorescence | actives 1.3% (n = 370,000);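 active = inhibition above the plate cutoff, the mean of all test compounds on that plate plus 3 SD, cut at about 35% in these data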;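 also: 0% = DMSO alone and 100% = 100 µM mitoxantrone as full dye displacement; higher means more dye released from RNA so lower well fluorescence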
MPTP inh: mitochondrial permeability transition pore inhibitors, primary screen, biochemical, isolated mouse mitochondria, absorbance | Ca2+ swelling absorbance, 30 min | inhibition, % at 10 µM | actives 1.4% (n = 360,000) | AID 602449, 2012;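 active = inhibition of 50% or more, scaled per plate between neutral and stimulator controls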;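 also: 0% = DMSO wells given calcium and 100% = 1 mM EGTA wells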
FAS-TE inh: FAS thioesterase domain inhibitors, primary screen, biochemical, fluorescence intensity, uHTS. actives 0.67% (n = 360,000). recombinant FAS-TE, OMFH fluorogenic substrate, fluorescence endpoint. inhibition, % at 15 µM. Fatty acid synthase (Homo sapiens), P49327. AID 602261, 2012;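 active = compounds whose normalised, plate-corrected inhibition of enzyme fluorescence in the single-dose primary screen is 50% or more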;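 also: 0% = DMSO with enzyme and 100% = substrate without enzyme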
Target sequence (P49327 whole entry, looked up, the tested form may be a part): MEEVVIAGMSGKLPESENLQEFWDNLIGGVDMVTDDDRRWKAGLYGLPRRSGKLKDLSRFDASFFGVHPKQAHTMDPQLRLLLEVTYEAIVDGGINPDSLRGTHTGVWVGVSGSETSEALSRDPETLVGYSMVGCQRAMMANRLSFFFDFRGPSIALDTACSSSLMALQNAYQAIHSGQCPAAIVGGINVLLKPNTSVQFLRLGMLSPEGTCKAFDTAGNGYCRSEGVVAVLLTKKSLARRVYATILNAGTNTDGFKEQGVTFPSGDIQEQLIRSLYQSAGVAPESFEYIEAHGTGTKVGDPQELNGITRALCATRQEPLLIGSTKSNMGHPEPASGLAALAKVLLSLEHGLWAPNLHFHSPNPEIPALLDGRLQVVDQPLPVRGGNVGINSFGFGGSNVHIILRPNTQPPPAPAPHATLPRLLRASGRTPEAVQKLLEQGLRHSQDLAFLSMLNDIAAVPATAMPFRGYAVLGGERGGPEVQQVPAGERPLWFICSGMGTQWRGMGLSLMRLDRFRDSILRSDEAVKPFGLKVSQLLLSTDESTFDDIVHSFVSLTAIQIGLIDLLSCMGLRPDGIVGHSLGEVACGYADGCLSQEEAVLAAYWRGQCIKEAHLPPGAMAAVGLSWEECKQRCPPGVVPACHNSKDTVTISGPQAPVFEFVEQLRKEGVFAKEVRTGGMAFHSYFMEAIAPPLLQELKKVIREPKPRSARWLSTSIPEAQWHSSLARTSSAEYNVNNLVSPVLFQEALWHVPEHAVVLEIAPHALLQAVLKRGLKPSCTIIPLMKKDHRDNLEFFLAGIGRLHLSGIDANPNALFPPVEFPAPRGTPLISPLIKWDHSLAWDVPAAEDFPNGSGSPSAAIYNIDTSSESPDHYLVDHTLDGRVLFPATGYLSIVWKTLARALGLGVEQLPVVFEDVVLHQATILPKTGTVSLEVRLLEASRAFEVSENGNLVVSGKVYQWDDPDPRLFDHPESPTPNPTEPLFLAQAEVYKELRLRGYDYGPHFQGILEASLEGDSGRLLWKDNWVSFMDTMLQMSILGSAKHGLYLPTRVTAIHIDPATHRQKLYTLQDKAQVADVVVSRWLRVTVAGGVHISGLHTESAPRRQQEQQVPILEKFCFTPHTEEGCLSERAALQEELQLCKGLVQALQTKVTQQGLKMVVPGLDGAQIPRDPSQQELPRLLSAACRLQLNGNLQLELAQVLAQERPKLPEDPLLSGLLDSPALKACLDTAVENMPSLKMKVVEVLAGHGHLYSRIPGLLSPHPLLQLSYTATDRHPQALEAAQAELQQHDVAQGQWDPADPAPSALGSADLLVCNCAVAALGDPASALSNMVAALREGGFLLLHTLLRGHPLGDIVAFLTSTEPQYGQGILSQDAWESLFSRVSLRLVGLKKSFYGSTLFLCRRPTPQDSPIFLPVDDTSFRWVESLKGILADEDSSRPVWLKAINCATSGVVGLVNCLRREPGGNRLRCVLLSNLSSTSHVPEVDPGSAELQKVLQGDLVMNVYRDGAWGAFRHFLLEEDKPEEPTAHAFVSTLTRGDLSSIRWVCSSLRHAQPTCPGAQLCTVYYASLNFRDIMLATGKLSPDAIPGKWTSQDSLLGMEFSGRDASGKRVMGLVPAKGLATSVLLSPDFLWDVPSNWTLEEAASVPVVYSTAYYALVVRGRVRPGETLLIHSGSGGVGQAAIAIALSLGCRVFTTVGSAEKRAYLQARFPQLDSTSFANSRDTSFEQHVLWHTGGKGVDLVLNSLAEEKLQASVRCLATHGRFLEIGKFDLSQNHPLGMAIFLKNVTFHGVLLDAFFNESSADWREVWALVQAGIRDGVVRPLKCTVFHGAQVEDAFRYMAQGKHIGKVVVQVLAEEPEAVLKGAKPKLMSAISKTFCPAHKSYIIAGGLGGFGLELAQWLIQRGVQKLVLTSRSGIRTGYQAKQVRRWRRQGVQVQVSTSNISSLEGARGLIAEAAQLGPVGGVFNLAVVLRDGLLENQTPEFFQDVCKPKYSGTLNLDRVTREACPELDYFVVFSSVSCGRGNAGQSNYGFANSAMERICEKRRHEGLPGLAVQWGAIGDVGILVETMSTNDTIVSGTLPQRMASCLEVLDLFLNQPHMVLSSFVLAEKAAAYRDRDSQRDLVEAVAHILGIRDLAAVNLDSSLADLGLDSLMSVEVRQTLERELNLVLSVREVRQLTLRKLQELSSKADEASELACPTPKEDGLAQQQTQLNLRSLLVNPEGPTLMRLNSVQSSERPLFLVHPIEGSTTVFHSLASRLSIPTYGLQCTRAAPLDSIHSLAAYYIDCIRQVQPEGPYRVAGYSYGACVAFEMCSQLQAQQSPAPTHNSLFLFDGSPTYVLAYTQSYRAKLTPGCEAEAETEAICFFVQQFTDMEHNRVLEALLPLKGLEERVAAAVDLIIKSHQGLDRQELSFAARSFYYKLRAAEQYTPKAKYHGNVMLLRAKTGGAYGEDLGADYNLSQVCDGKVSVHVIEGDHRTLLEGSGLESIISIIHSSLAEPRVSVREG
Myeloid diff 2: induction of myeloid progenitor differentiation, primary screen, cell-based, flow cytometry, MLPCN library; ER-HoxA9 myeloid progenitors, lysozyme-GFP differentiation; calls only at 10 µM; actives 1% (n = 360,000);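 active = normalized GFP-positive differentiation at or above the plate's own cutoff, the solvent-only control mean plus 3 SD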;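 also: cells exposed to compound for four days before flow analysis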
rCAG binder conf: small molecules binding CAG repeat RNA – biochemical, fluorescence, confirmation. shares compounds with rCAG RNA binder. r(CAG) RNA repeat, TO-PRO-1 dye displacement fluorescence. AID 652065, 2013. actives 70% (n = 4,300). inhibition, % at 3 µM;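 active = inhibition above a per-plate cutoff, the mean inhibition of sample wells plus 3 SD, cut at about 35% in these data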;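 also: loss of TO-PRO-1 fluorescence as compound displaces dye from 1x1 AA loop RNA; 0% = DMSO only wells and 100% = 100 µM mitoxantrone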
dCAG dye counter: displacement of TO-PRO-1 from CAG DNA duplex, counter-screen for rCAG RNA repeat binder project, biochemical, fluorescence, TO-PRO-1 dye, d(CAG) DNA oligo | d(CAG) DNA oligo TO-PRO-1 dye displacement | shares compounds with rCAG RNA binder | AID 652068, 2013 | inhibition, % at 3 µM | actives 94% (n = 4,300);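 active = inhibition above its plate's cutoff, the mean test-well inhibition plus 3 SD, cut at about 4.8% in these data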;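 also: 0% = DNA dye mix with DMSO and 100% = 100 µM mitoxantrone; hits displace the dye from DNA and so lower well fluorescence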
DNA CAG DR: inhibitors of DNA CAG/GTC TO-PRO-1 complex, dose response, counter-screen for rCAG RNA repeat binder project, biochemical, fluorescence, TO-PRO-1 dye; shares compounds with rCAG RNA binder; DNA CAG/GTC duplex TO-PRO-1 dye displacement fluorescence; IC50, µM; actives 20% (n = 250); AID 686960, 2013; in the data active = IC50 below about 10 µM
* hit, by the source's call. An excerpt weighted towards active compounds, which were near 5.7% of everything screened.

Results for COc1ccccc1/C=C/C=N/n1c(-c2cc(-c3ccccc3)n[nH]2)n[nH]c1=S ?
GRIN3A LBD mod: 1; rCAG RNA binder: 44*; MPTP inh: 5; FAS-TE inh: 19; Myeloid diff 2: inactive; rCAG binder conf: 63*; dCAG dye counter: 25*

What do the screens show for `COc1ccc(OC)c(CNc2ccc3c(c2)nc(C)n3C)c1`?
GRIN3A LBD mod: 0; rCAG RNA binder: 44*; MPTP inh: -1; FAS-TE inh: -2; Myeloid diff 2: inactive; rCAG binder conf: 2; dCAG dye counter: 1

How did Cc1ccc(N2NC(=O)/C(=C\c3cc4c(cc3[N+](=O)[O-])OCO4)C2=O)cc1C do in these assays?
GRIN3A LBD mod: -14; rCAG RNA binder: 64*; MPTP inh: 8; FAS-TE inh: -8; Myeloid diff 2: inactive; rCAG binder conf: 45*; dCAG dye counter: 18*

How did COc1ccccc1NC(=O)c1cccnc1 do in these assays?
GRIN3A LBD mod: 2; rCAG RNA binder: 1; MPTP inh: 0; FAS-TE inh: -10; Myeloid diff 2: inactive

Results for Cc1ccc([C@@H]2CC=C(C(=O)O)[C@H](c3ccccc3)N2S(=O)(=O)c2ccccc2C)cc1 ?
GRIN3A LBD mod: 1; rCAG RNA binder: 55*; MPTP inh: 2; FAS-TE inh: -7; Myeloid diff 2: inactive; rCAG binder conf: 57*; dCAG dye counter: 20*

What do the screens show for `OCC[C@@H]1C[C@@H](O)[C@H](O)[C@]2(OCCCc3ccccc32)O1`?
GRIN3A LBD mod: 1; rCAG RNA binder: 0; MPTP inh: 0; FAS-TE inh: -9; Myeloid diff 2: inactive

Results for COc1cc(/C=C2/SC(=S)N(CC(=O)O)C2=O)ccc1OC(=O)c1ccco1 ?
GRIN3A LBD mod: -3; rCAG RNA binder: 41*; MPTP inh: 6; FAS-TE inh: 0; Myeloid diff 2: inactive; rCAG binder conf: 46*; dCAG dye counter: 15*

Results for COc1cc(NS(=O)(=O)c2ccc(N/C=C(\C#N)c3nc4ccccc4o3)cc2)nc(OC)n1 ?
GRIN3A LBD mod: -4; rCAG RNA binder: 68*; MPTP inh: -2; FAS-TE inh: 4; Myeloid diff 2: inactive; rCAG binder conf: 67*; dCAG dye counter: 31*

Results for CC1CCC(NC(=O)C2CCC(CNS(=O)(=O)c3ccc4c(c3)C(C)(C)C(=O)N4C)CC2)CC1 (configuration not stated) ?
rCAG RNA binder: 3; MPTP inh: 0; FAS-TE inh: -12; Myeloid diff 2: inactive

Results for CCCCN(C(=O)c1cc(Cl)nc2ccccc12)c1c(N)n(CCCC)c(=O)[nH]c1=O ?
GRIN3A LBD mod: 0; rCAG RNA binder: 2; MPTP inh: 0; FAS-TE inh: -6; Myeloid diff 2: inactive

How did O=C(NCc1ccccc1)[C@@H]1CCCN1C(=O)[C@H]1CCCN1C(=O)N1CCCCC1 do in these assays?
rCAG RNA binder: 2

Results for CCCOc1ccc(C2C3=C(Nc4nc(N)[nH]c(=O)c42)c2ccccc2C3=O)cc1 (configuration not stated) ?
GRIN3A LBD mod: 4; rCAG RNA binder: 71*; MPTP inh: 1; FAS-TE inh: 8; Myeloid diff 2: inactive; rCAG binder conf: 57*; dCAG dye counter: 37*

From PubChem
